Screens (PubChem BioAssay)
Only some compounds are listed: those with a hit (about 4% of all), similar ones and a draw of the others.
Cl transport mod = modulates chloride dependent transport by human KCC2 | KCC2 cells, thallium flux FluoZin-2 fluorescence | 2.2% of 190,000 active | B-score of Tl+ flux slope (higher = more flux/activation; lower = inhibition) at 10 µM;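 active = thallium flux slope and its plate-corrected score both differing from the plate sample mean at a set confidence after two filtering rounds, in either direction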;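 note: slope of fluorescence scaled to starting intensity during 10 to 20 s after thallium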
HSV replic up = HSV replication enhancement. maximum fold increase. AID 1956. 0.005% of 220,000 active. HSV replication augmentation in cells, fold increase; in the data active = maximum fold increase above about 1.5; inconclusive = no clear call, values can overlap the other calls; tested in PC3 cells
Measles CPE = protection of cells from measles virus; AID 841; 1.5% of 140,000 active; protection (pct of control), % at 4 µM; Measles virus-infected cells, CPE protection, absorbance; in the data active = protection mostly above about 24%, no sharp cut-off; inactive = mostly below about 26%
ROMK mod = modulators of human ROMK potassium channel | P48048 | Tet-inducible ROMK, thallium flux fluorescence; actives lie on both sides | B-score at 10 µM | 2% of 130,000 active;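 active = signal ratio slope over the read window, or its plate-corrected B-score, at least 3 SD from the plate mean, either direction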;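 note: B-score of the F/F0 ratio slope over 7 to 12 s after thallium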
Arbovirus anti = arbovirus infection inhibition. inhibition, % at 10 µM. AID 1251. arbovirus infection cell-based antiviral screen. 0.37% of 200,000 active; in the data active = inhibition above about 30%
Starred values were filed as active, the others as inactive; i = inactive; ? = inconclusive; · = not tested or not shown.

SMILES	Cl transport mod	HSV replic up	Measles CPE	ROMK mod	Arbovirus anti
Cc1cccc(N2C(=O)CS/C2=N\NC(=O)c2ccc(Cl)cc2)c1C	2.96*	i	13.5	0.11	4.9
CCC/C=C(\CCC)C(NC(=O)c1ccc(C(=O)OC)cc1)c1ccc(C(=O)OC)cc1 (centres undefined)	·	i	·	·	·
CS(=O)(=O)c1nc(-c2cccs2)cc(C(F)(F)F)n1	·	i	11.2	-4.25*	-25.8
CN(c1ccccc1)P(=O)(N(C)c1ccccc1)N(C)c1ccccc1	0.801	i	·	1.21	26.0
CCCN1C2=NCCN2c2ccccc21	0.065	i	45.5*	·	0.4
N=C1/C(=C\c2ccc(OC(=O)c3ccco3)cc2)C(=O)N=C2SC=NN12	-1.37	i	·	-0.119	7.0
O=c1oc(-c2ccccc2Cl)nc2ccsc12	·	i	2.7	-1.38	-8.5
CCCc1cc(-c2n[nH]c(=S)n2C(C)c2ccccc2)cs1 (centres undefined)	7.56*	i	15.8	0.0556	5.0
CC(C)c1ccc(N)c(S(=O)(=O)O)c1	0.691	i	·	-0.615	·
CCCCOC(=O)Cn1c(=N)n(CCC)c2ccccc21	0.697	i	28.7	·	-1.3
COc1ccccc1NC(=O)Cc1noc(CSc2n[nH]c(N)n2)n1	-0.0716	i	·	0.0358	0.6
CC(C)Cc1nn2c(N)c(/C=C3\C=Nc4ccccc43)c(=O)nc2s1	-0.18	i	·	-0.0724	37.2*
COc1ccc(-c2nnc(Nc3nc4c(OC)cccc4s3)o2)c(OC)c1	84.8*	i	5.3	7.32*	-22.3
CCCc1[nH]nc2c1C(c1ccc(O)cc1OCC)C(C#N)=C(N)O2 (centres undefined)	-1.05	i	1.6	-4.49*	-5.4
Cc1cccc(NC(=O)Cn2c(O)c(N=NC(=O)c3ccncc3)c3ccccc32)c1	0.236	i	·	0.743	1.3
Brc1ccc(-c2ncc3ccccn23)cc1	-3.1	i	·	·	·
CC1(C)CC(CCNC(=O)c2ccc(-n3cnnn3)cc2)CC(C)(C)N1	-0.308	i	29.8*	·	5.0
COc1ccc(C(=O)NC(=S)N2CCCCC2)cc1	2.75	i	9.2	0.0257	-4.9
OCCNc1ncnc2c1c(-c1ccccc1)c(-c1ccccc1)n2Cc1ccco1	-2.8	i	14.9	-0.996	-16.1
CCCc1cc(=O)[nH]c(SCC(=O)Nc2cc(C)on2)n1	-0.0996	i	·	1.14	19.2
CCC1(C)SC(N)=NN1C(C)=O (centres undefined)	-0.647	i	·	0.178	-6.2
Cc1ccc(S(=O)(=O)CC(=O)c2ccc(C)c([N+](=O)[O-])c2)cc1	·	i	4.4	·	1.0
Nc1nc(N)c2c(n1)CCCC2	0.481	i	·	-1.23	·
Cc1ccc(/C=C/C(=O)c2ccccc(=O)c2O)cc1C	32.2*	i	7.5	-0.369	-36.0
CCC(C)C(NC(=O)C1CCC(C)CC1)C(=O)NC(CCSC)C(=O)OC (centres undefined)	·	i	23.1*	0.266	5.9
SMILES	Cl transport mod	HSV replic up	Measles CPE	ROMK mod	Arbovirus anti
CN(/C(=N\S(=O)(=O)c1ccccc1)c1ccccc1)c1ccc(O)cc1	-0.601	·	·	-0.012	15.0
COCCn1c(-c2ccc(Cl)cc2)cnc1SCC(=O)NCc1cccs1	-0.908	i	4.1	0.627	58.1*
O=C(O)C(Cc1ccccc1)N=Cc1c(O)c2ccccc2oc1=O (centres undefined)	-1.7	i	·	-0.0518	31.2*
NC(=O)CC(NC(=O)Cc1ccc(Br)cc1)c1ccc(N2CCN(c3ccc(F)cc3)CC2)c([N+](=O)[O-])c1 (centres undefined)	-0.289	i	·	·	·
C=CCNC(=S)Nc1nc2c(cc1C(=O)OCC)CCCC2	63.1*	i	8.5	0.568	16.4
CC(C)(C)C(=O)NC(=S)NNC(=O)c1ccc(-c2ccccc2)cc1	86.6*	i	·	6.09*	-17.9
NCCc1nc(-c2ccccc2)cs1	0.196	?	·	1.31	1.1
S=c1[nH]nc(COc2ccc(Cl)cc2)n1Cc1ccccc1	0.454	i	·	0.256	3.9
Cn1nnc(NC(=O)c2ccc3ccccc3c2)n1	0.196	i	7.8	0.833	4.7
CC(C)(C)NC(=S)NNC(=O)c1cccc(Br)c1	0.345	i	·	-0.941	5.8
O=C(NCCN1C(=O)S/C(=C/c2cccnc2)C1=O)C1CC(=O)N(Cc2ccccc2)C1 (centres undefined)	-0.0158	i	·	-0.94	30.1*
Cc1cc(C)c2c(=O)[nH]c(SCC(=O)c3ccc(C)c(C)c3)nc2n1	-0.198	i	·	-0.119	34.9*
